Source: PubChem BioAssay
Most compounds without a hit are left out; they make up all but 5.7% or so of the library.
Gal4-VP16 FLuc: counter-screen for ROR gamma inhibitors: Gal4-VP16 reporter; Drosophila S2 Gal4-VP16 UAS-luciferase, luminescence, 20 h; Potency, µM (highest dose often 53.6 µM), usual class: inhibitors; 310,000 compounds, 3.5% hits;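 further: Gal4-VP16 expression switched on by copper sulfate through the metallothionein promoter; nearly all actives have a fitted effect of over 50% in size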
B2AR arrestin: beta2AR (human) beta-arrestin recruitment activity; P07550; beta-arrestin recruitment to beta2AR, cell-based reporter; Potency, µM (series often up to 46.1 µM), hits mostly activators; 330,000 compounds, 0.02% hits; further: nearly all actives have a fitted effect of over 65% in size
RORgamma inh: ROR gamma (mouse) transcription inhibition; Drosophila S2 Gal4-RORgamma UAS-luciferase reporter, 20 h; Potency, µM (series often up to 53.6 µM), usual class: inhibitors; 310,000 compounds, 5.4% hits; AID 2551; further: nearly all actives have a fitted effect of over 60% in size
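Read-out: Photinus luciferase luminescence; inhibitors lower reporter signal. Insect Schneider cells with Gal4-ROR gamma fusion under metallothionein promoter, UAS reporter; 700 uM final copper sulfate induction, 20 hr, ambient temperature.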
NPSR antagonist: blocks cAMP signaling of the human neuropeptide S receptor; CHO-NPSR cells, cAMP TR-FRET, antagonist mode; Q6W5P4; 220,000 compounds, 1% hits; Potency, µM (top dose mostly 38.3 µM), hits mostly inhibitors; further: nearly all actives have a fitted effect of over 50% in size
Target sequence (Q6W5P4 whole entry, looked up): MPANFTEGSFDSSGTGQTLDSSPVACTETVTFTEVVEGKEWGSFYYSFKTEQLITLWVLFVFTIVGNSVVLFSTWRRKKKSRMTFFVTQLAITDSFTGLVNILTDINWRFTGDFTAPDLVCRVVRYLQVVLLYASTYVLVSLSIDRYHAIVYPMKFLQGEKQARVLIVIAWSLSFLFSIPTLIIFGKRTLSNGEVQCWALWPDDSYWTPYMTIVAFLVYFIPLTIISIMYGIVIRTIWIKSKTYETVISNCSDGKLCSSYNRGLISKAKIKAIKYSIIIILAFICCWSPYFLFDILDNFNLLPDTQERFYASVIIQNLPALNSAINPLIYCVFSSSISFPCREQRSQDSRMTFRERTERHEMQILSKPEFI
Hits are given with their value; i = inactive; ? = inconclusive; nt = no result given; ! = repeats disagree; [ ] = another dose, or the depositor's remark. The call rests on the fitted dose curve; in most records, active means well fitted curve in the direction sought with a large enough effect; inconclusive means small, poorly fitted or top-dose-only effect, or another doubt; inactive means no such curve, though single readings can be large; an effect the other way counts as inactive or inconclusive.

SMILES | Gal4-VP16 FLuc | B2AR arrestin | RORgamma inh | NPSR antagonist
C[n+]1c2cc(N)ccc2cc2ccc(N)cc21 | 7.1µM | nt | ? | nt
C/C(=N\Nc1ccccc1)c1c(O)[nH]c(=O)[nH]c1=O | i | i | i | i
O=C(Oc1cccc2cccnc12)c1ccccc1 | ? | nt | 1.4µM | nt
O=NN(CCO)CCO | i | nt | i | nt
O=C1C=C2C=CC3C[C@@]2(O1)C1CCCCN31 (some centres undefined) | i | nt | ? | nt
Cc1ccc(CNCCc2ccccc2F)cc1 | i | i | i | i
COc1cc2c(cc1/C=C/[N+](=O)[O-])OCO2 | ? | i | 7.9µM | i
Cc1sc2c(c1C)C(c1ccc(C(C)(C)C)cc1)=NCC(=O)N2CC(=O)Nc1nccs1 | ? | i | 11µM | ?
C[C@]12CC[C@@H]3c4cc(O)c(O)cc4CC[C@H]3[C@@H]1CC[C@@H]2O | ? | i | 13µM | i
CC1=CC(c2ccccc2)NC(=S)N1 (centres undefined) | ? | i | 11µM | i
CCOc1cc(C)cc2oc(=O)c3c(c12)CCCC3 | i | i | i | nt
C[C@@H]1C[C@@H]2[C@H]([C@H]3C=C(COC(=O)c4ccccc4)[C@@H](O)[C@]4(O)[C@@H](O)C(OC(=O)c5ccccc5)=C[C@@]14C3=O)C2(C)C | i | nt | i | nt
C=C(Cl)CCl | i | nt | i | nt
CC(C)NS(=O)(=O)c1ccc(OCC(=O)N2CCN(Cc3ccc4c(c3)OCO4)CC2)c(Cl)c1 | ? | i | i | i
O=C1CC2OCC=C3CN4CCC56c7ccccc7N1C5C2C3CC46 (centres undefined) | i | nt | i | nt
CC(Oc1ccc(Cl)cc1Cl)C(=O)Nc1ccc(S(=O)(=O)Nc2cnc3ccccc3n2)cc1 (centres undefined) | i | i | i | ?
CCC(C(=O)O)C1CCC(C)C(C(C)C(O)C(C)C(=O)C(CC)C2OC3(C=CC(O)[C@@]4(CC[C@](C)(C5CC[C@@](O)(CC)C(C)O5)O4)O3)C(C)CC2C)O1 (some centres undefined) | 2.2µM | nt | 1.8µM | nt
Clc1ccc(C2(Cn3cncn3)OCCO2)c(Cl)c1 | i | nt | i | nt
Fc1ccccc1-c1n[nH]c(=S)n1Cc1ccccc1 | 11µM | i | 7.1µM | nt
CN(C(=O)Cc1ccc(Cl)c(Cl)c1)[C@H](CN1CCCC1)c1cccc(N=C=S)c1 | ? | nt | 32µM | nt
COc1cc(/C=C/[N+](=O)[O-])ccc1OC(=O)c1cccnc1 | 3.5µM | i | 6.3µM | nt
CCCC1COC(Cn2cncn2)(c2ccc(Cl)cc2Cl)O1 (centres undefined) | 18µM! | i | ? | i
CC[C@]1(O)CC(O[C@@H]2CC(N(C)C)C(O)C(C)O2)c2c(cc3c(c2O)C(=O)c2c(O)ccc(O)c2C3=O)C1C(=O)OC (some centres undefined) | 2.2µM | nt | 1.1µM | nt
CCOc1cncc(/C=C/CCNC)c1 | i | nt | i | nt
CC(=O)Oc1ccc(Cl)c2cccnc12 | 0.71µM | nt | 0.56µM | nt
SMILES | Gal4-VP16 FLuc | B2AR arrestin | RORgamma inh | NPSR antagonist
CCNCCNc1ccc([N+](=O)[O-])c2cccnc12 | 20µM | i | 2.8µM | ?
O=c1[nH]c2ccccc2n1C1CCN(CCCC(c2ccc(F)cc2)c2ccc(F)cc2)CC1 | ? | i | ? | 6.3µM
Nc1c(C(=O)NC2CCCC2)c2nc3ccccc3nc2n1CC1CCCO1 (centres undefined) | i | i | i | 13µM
c1nc[n]([Sn]([CH]2CCCCC2)([CH]2CCCCC2)[CH]2CCCCC2)n1 | 22µM | nt | ? | nt
Fc1ccccc1CCNCc1cccc2ccccc12 | 20µM | i | ? | i
Nc1cccc2ccccc12 | i | nt | i | nt
Cc1cc(NC(=O)CCl)no1 | ? | i | 2.5µM | i
CCC(=NCc1ccc(F)cc1)c1c(O)n(C)c(=O)n(C)c1=O | 22µM | i | i | i
CC1(C)C(=O)C=C[C@@]2(C)C1=C(O)C(=O)[C@@]1(C)C2CC[C@@]2(C)C(c3ccoc3)C[C@H]3O[C@@]321 (some centres undefined) | 10µM | nt | 8.9µM | nt
C=Cn1ccnc1P(=S)(c1nccn1C=C)c1nccn1C=C | i | i | i | i
